Data reported in PubChem BioAssay (NCATS).
Inconclusive results are not listed. The source made the active and inactive calls. Calls follow the shape of the dose curve; as a rule, active = well fitted activation curve with a large enough effect; inconclusive = small, poorly fitted or top-dose-only effect; inactive = flat fitted curve, though single readings scatter.

test: Primary redox qHTS assay for identification of artifact compounds. (AID 1845223); conditions: Amplex Red/HRP redox cycling with DTT, fluorescence; series mostly up to 53.8 µM
Method in brief: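 Amplex Red (25 uM) and HRP (250 mU/mL) in HBSS, with compounds for 15 min, then 250 uM DTT for 30 min, room temperature, dark. Fluorescence 525/598 nm read; normalized to DMSO and 10 uM DA3003; Hill fit.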

Q: For `CC(=O)O[C@]1(C(C)=O)CC[C@H]2[C@@H]3C[C@H](C)C4=CC(=O)CC[C@]4(C)[C@H]3CC[C@@]21C`, which outcome is on record?
A: inactive

Q: Which outcome does the source give for `CN1C(CCl)Nc2cc(Cl)c(S(N)(=O)=O)cc2S1(=O)=O` (configuration not stated) here?
A: inactive

Q: For `Cc1ccc(Nc2c(F)cccc2Cl)c(CC(=O)O)c1`, which outcome is on record?
A: inactive

Q: Which outcome does the source give for `Cc1cc2c(cc1CC(=O)c1sccc1S(=O)(=O)Nc1onc(C)c1Cl)OCO2` here?
A: inactive

Q: With `CN(C)CCCOc1nn(Cc2ccccc2)c2ccccc12` as the compound, how does the outcome read?
A: inactive

Q: With `Nc1ccn([C@@H]2O[C@H](CO)[C@@H](O)C2(F)F)c(=O)n1` as the compound, how does the outcome read?
A: inactive

Q: With `CCCCS(=O)(=O)N[C@@H](Cc1ccc(OCCCCC2CCNCC2)cc1)C(=O)O` as the compound, how does the outcome read?
A: inactive

Q: For `COC(=O)C1=C(C)NC(C)=C(C(=O)O[C@@H]2CCCN(Cc3ccccc3)C2)[C@@H]1c1cccc([N+](=O)[O-])c1`, which outcome is on record?
A: inactive

Q: Which outcome does the source give for `COc1ccc(CN2CCN(C(c3ccc(F)cc3)c3ccc(F)cc3)CC2)c(OC)c1OC` here?
A: inactive

Q: Which outcome does the source give for `Cc1nc2n(c(=O)c1CCN1CCC(c3noc4cc(F)ccc34)CC1)CCC[C@H]2O` here?
A: inactive

Q: For `CC(=O)OCC(=O)[C@@]1(O)CC[C@H]2[C@@H]3CCC4=CC(=O)C=C[C@]4(C)[C@H]3[C@@H](O)C[C@@]21C`, which outcome is on record?
A: inactive

Q: For `CN1CCN(C(c2ccccc2)c2ccccc2)CC1`, which outcome is on record?
A: inactive
